Source: PubChem BioAssay
In the library only some 8.7% were active in any assay of this set; here they are far more common.
Vaccinia Venus – qHTS for Stage-Specific Inhibitors of Vaccinia Orthopoxvirus: Venus Reporter Primary qHTS. 0.46% of 330,000 active. Potency, µM (highest dose often 36.5 µM), for the others: at the top dose activity change, negative = inhibition, most hits filed as inhibitors. Vaccinia virus Venus reporter expression, fluorescence; calls by dose curve; tested in A549 cells; further: nearly all actives have a fitted effect of over 30% in size
Pf growth 96h – Primary qHTS for delayed death inhibitors of the malarial parasite plastid, 96 hour incubation; P. falciparum luciferase reporter growth, 96 h; Potency, µM (doses to about 28.7 µM), for the others: top-dose activity change, negative = inhibition, most hits filed as inhibitors; 6.9% of 320,000 active; AID 504834, 2011
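Erythrocytes infected with luciferase-expressing P. falciparum were dispensed at 2% hematocrit and 0.05% parasitemia (final), then incubated with compounds 96 hours at 37 C in 5% CO2. Luminescence after detection reagent addition reported growth.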
Pf growth 48h – Primary qHTS for delayed death inhibitors of the malarial parasite plastid, 48 hour incubation; Potency, µM (series often up to 28.7 µM), for inactives: at the highest dose activity change, negative = inhibition, hits mostly inhibitors; P. falciparum luciferase growth in erythrocytes, 48 h; 5.9% of 310,000 active; AID 504832, 2011
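Parasite viability was followed by luminescence of a genomically integrated firefly luciferase. Cultures held 0.1% parasitemia at 2% hematocrit (final), incubated under 5% CO2 at 37 C.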
AMA1-RON2 inh – qHTS for Inhibitors of AMA1-RON; Towards Development of Antimalarial Drug Lead: Primary Screen. Plasmodium falciparum AMA1 (3D7) - RON2 peptide interaction. AlphaScreen AMA1-biotinylated RON2 peptide binding. Potency, µM (doses to about 58.2 µM), for inactives: at the top dose activity change, negative = inhibition, hits mostly inhibitors. 0.2% of 360,000 active. AID 720542, 2013;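 further: 0% = vehicle wells and -100% = peptide control; nearly all actives have a fitted effect of over 45% in size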
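AMA1 (3D7) with his tag at 25 nM final met compounds first, then biotinylated RON2 peptide at 25 nM; detection used donor plus acceptor beads, 10 µg/mL apiece, read by AlphaScreen after 30 min at room temperature.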
VACV mCherry inh – qHTS for Stage-Specific Inhibitors of Vaccinia Orthopoxvirus: mCherry Reporter Primary qHTS; Vaccinia virus mCherry reporter infection, fluorescence; Potency, µM (doses to about 36.5 µM), inactives show top-dose activity change, negative = inhibition, actives largely listed as inhibitors; 0.63% of 310,000 active; calls by dose curve; tested in A549 cells; further: nearly all actives have a fitted effect of over 35% in size
* hit, by the source's call; i = inactive; u = inconclusive; x = not tested or not shown; [ ] = another dose, or the depositor's remark. Unless noted, the call rests on the fitted dose curve; in most records, active means well fitted curve in the direction sought with a large enough effect; inconclusive means small, poorly fitted or top-dose-only effect, or another doubt; inactive means no such curve, though single readings can be large; an effect the other way counts as inactive or inconclusive. Unless noted, on the % scale 0 is the no-effect control and ±100 the full control effect; potency means the concentration at half of the fitted maximal effect.

SMILES	Vaccinia Venus	Pf growth 96h	Pf growth 48h	AMA1-RON2 inh	VACV mCherry inh
O=[N+]([O-])c1ccc(N2CCN(S(=O)(=O)c3ccccc3)CC2)cc1NCCN1CCOCC1	u	9.3µM*	13µM*	u	u
COc1ccc2oc(C(=O)N3CCN(S(=O)(=O)c4cccc([N+](=O)[O-])c4)CC3)c(C)c2c1	1%	8.3µM*	u	-2%	u
COc1ccc(/C=N/Nc2nc(-c3cccc(S(=O)(=O)N4CCCC4)c3)cs2)cc1OC	-14%	12µM*	9.3µM*	15%	-22%
Cc1ccc(S(=O)(=O)NCC(=O)OC(C(=O)c2ccccc2)c2ccccc2)cc1 (stereo not given)	x	u	u	3.2µM*	x
Cc1cccc(OCC(=O)Nc2ccccc2C(=O)OCc2cc(=O)n3nc(C4CC4)sc3n2)c1	-11%	x	x	x	-2%
CC(=O)c1ccc(N2CCN(S(=O)(=O)c3ccc4c(c3)CC(C)N4C(C)=O)CC2)cc1 (stereo not given)	-23%	u	u	8%	-2%
COc1ccc(C(c2nnnn2C(C)(C)C)N2CCN(C(=O)c3ccco3)CC2)cc1 (stereo not given)	-14%	-20%	-33%	-23%	0%
COc1cccc(C(C(=O)NC(C)(C)C)N(C(=O)CCC(=O)Nc2cc(C)on2)C(C)C)c1OC (stereo not given)	x	u	12µM*	-13%	x
CCC(C)(C)n1nnnc1C(c1cc2cc(C)cc(C)c2[nH]c1=O)N1CCN(C(=O)c2ccco2)CC1 (stereo not given)	-14%	1.7µM*	u	4%	i
COc1cc(C(C[N+](=O)[O-])c2c(-c3ccccc3)cc3ccccn23)cc(OC)c1OC (stereo not given)	x	12µM*	x	-3%	x
COc1ccc(OC)c(Nc2nn3c(=O)c4ccccc4nc3s2)c1	x	11%	-18%	x	x
CC(C)(C)OC(=O)N1CCC(c2c(C(=O)NCCN3CCc4ccccc4C3)cnn2-c2ccc(F)cc2)CC1	-15%	x	x	x	-19%
O=C(Nc1cccc(Cl)c1)Nc1ccc2nccnc2c1	x	u	-7%	-10%	x
COc1ccc2cc(CN(CC3CCCO3)C(=S)Nc3ccccc3)c(=O)[nH]c2c1 (stereo not given)	u	u	9.3µM*	-18%	-13%
COc1ccc(C2=Nc3ccccc3N(C(=O)c3ccc(C)cc3)C2C(=O)NCc2ccccc2)cc1 (stereo not given)	-10%	x	x	6%	-22%
COCCn1c(C(=O)N(C)C)cc2c1C[C@H]1CN(C(=O)c3ccccc3)[C@@](Cc3ccc(F)cc3)(C(=O)OC)[C@@H]21	-2%	x	x	-2%	-4%
COc1ccc(-c2c[n+]3c(n2-c2ccccc2)SCC3)cc1	-17%	u	u	11%	i
COc1ccc(NC(=O)Nc2nnc(N(CC(C)C)CC(C)C)s2)c(OC)c1	-17%	x	x	x	-19%
O=C(Nc1nc(-c2ccco2)c(-c2ccco2)s1)C1CC(=O)N(c2ccc3c(c2)OCCO3)C1 (stereo not given)	6%	16%	1%	10µM*	-14%
O=C(CN1Cc2ccccc2OC(c2ccsc2)C1)N1CCC(c2nc3ccccc3[nH]2)CC1 (stereo not given)	-12%	x	x	x	-17%
Cc1ccc(NC(=O)c2ccc(S(=O)(=O)N3CCOCC3)cc2)cc1	-12%	-17%	-18%	-13%	29%
O=C1Nc2ccc(Br)cc2C1(O)c1ccccc1 (stereo not given)	x	u	6.6µM*	2%	x
CCOC(=O)c1c(-c2ccc(C)cc2)csc1NC(=O)C1CCCO1 (stereo not given)	-11%	9.3µM*	u	-15%	i
COC(=O)c1ccc(OCC2c3cc(OC)c(OC)cc3CCN2C(=O)C(C)C)cc1 (stereo not given)	-7%	x	x	x	-4%
Cc1ccc(C(=O)Nc2ccccc2C(=O)NCc2cccnc2)cc1	-25%	10µM*	u	0%	-19%
SMILES	Vaccinia Venus	Pf growth 96h	Pf growth 48h	AMA1-RON2 inh	VACV mCherry inh
Clc1cccc(-c2noc3ncnc(NC4CCCCC4)c23)c1	-16%	x	x	x	-13%
CCCCCc1ccc(OCCOCCn2c[n+](C)c3ccccc32)c(CCCCC)c1	11µM*	-20%[1.15 µM]	2.9µM*	-9%	16µM*
CCC(=O)N1c2ccccc2CC1C(=O)NCc1ccccc1Cl (stereo not given)	7%	x	x	x	2%
O=C(O)c1ccc(CNCc2ccc(Cl)cc2Cl)cc1	10%	x	-3%	-1%	x
COc1ccccc1NC(=O)C1CCN(S(=O)(=O)c2ccc3c(c2)NC(=O)C(C)S3)CC1 (stereo not given)	x	u	12µM*	15%	x
CCOC(=O)c1c(C)[nH]c(C)c1S(=O)(=O)N(C)CC(=O)N1CCN(c2cccc(C)c2C)CC1	-22%	x	x	x	-28%
COc1ccc(C(C(=O)NCC2CCCO2)N(Cc2ccccc2)C(=O)c2snc(C(N)=O)c2N)cc1OC (stereo not given)	-10%	u	u	-1%	-11%
CCCn1c2ccccc2c2nnc(SCC(=O)OC)nc21	x	8%	-20%	-11%	x
CC(C)c1ccccc1NC(=O)c1ccccc1NC(=O)C1CCCCC1	x	187%	12µM*	1%	x
COC(=O)[C@@]1(Cc2ccc(OC)cc2)[C@H]2c3cc(C(=O)N(C)C)n(C[C@H](O)CO)c3C[C@H]2CN1C(=O)c1ccccc1	-7%	8.3µM*	u	-2%	i
Cc1ccc2c(c1)nc(SCC(O)c1ccc(Br)cc1)n2C (stereo not given)	-13%	x	x	x	i
CC1(C)N=C(N)N=C(N)N1c1ccc(Oc2ccc(Cl)cc2)c(Cl)c1	u	0%	0.21µM*	-1%	u
COc1ccccc1NC(=O)N1CCN(c2ccnc3cc(Cl)ccc23)CC1	-20%	2.6µM*	2.1µM*	-14%	u
CCOc1ccc(NC(=O)COc2coc(CN3CCc4ccccc4C3)cc2=O)cc1	-23%	-22%	u	4%	-19%
COc1ccc([C@@H]2[C@@H]3C(=O)N(C(C)(C)C)C(=O)[C@@H]3[C@]3(Cc4ccc(Cl)cc4)C(=O)N(c4ccc(Br)cc4)C(=O)N23)cc1	-18%	u	u	-11%	-10%
COCC(=O)Nc1cc(C(=O)NC2Cc3ccccc3C2)cc2nc(-c3cccnc3)n(C)c12	7%	x	x	x	-13%
CCN(Cc1ccc(OC)c(COC)c1)CC1CCCN(CCc2cccc(OC)c2)C1 (stereo not given)	x	-12%	u	-11%	x
Cc1cc(C)nc(N/N=C/C(Cl)=C/c2ccccc2)n1	x	3.7µM*	x	39%	x
N#CC1=C(N)Oc2c(c(=O)oc3ccccc23)C1c1ccc(OC(=O)N2CCOCC2)cc1 (stereo not given)	-6%	12µM*	9.3µM*	-7%	-13%
Cc1cccc(OCC(=O)Nc2ccccc2N2CCCCC2)c1C	-23%	1.9µM*	12µM*	-16%	i
O=C(NCc1ccco1)c1cnn2c(C(F)(F)F)cc(-c3ccccc3)nc12	u	-10%	13µM*	-4%	-14%
CN(CC(=O)Nc1cc(S(=O)(=O)N2CCCC2)ccc1Cl)Cc1ccc2c(c1)OCO2	x	u	8.3µM*	-7%	x
COc1ccccc1OCCn1nnc2ccccc21	-5%	5%	37%	15%	i
